This note sets out measurements from PubChem BioAssay (Tox21).

Where “and” joins values, the source holds several entries; their conditions need not be identical. Identical values can stand only once. Values without a mark were called inactive. Records with an inconclusive call do not appear. Calls of active or inactive are those of the source. Unless noted, calls follow the shape of the dose curve; as a rule, active = well fitted curve in the direction sought with a large enough effect in the repeat runs; inconclusive = weak or mixed curves; inactive = no such curve, though single readings can be large; an effect the other way counts as inactive or inconclusive.

Assay [1] addresses Thyrotropin-releasing hormone receptor (Homo sapiens) (UniProt P34981). The assay can be described thus: qHTS assay to identify small molecule agonists of the thyrotropin-releasing hormone receptor (TRHR) signaling pathway (AID 1346891; calls by dose curve;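 also: HEK293 cells expressing TRHR with calcium dye readout; series mostly up to about 58 µM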). The procedure, abridged:
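Compounds were tested as agonists at 15 concentrations, in triplicate, on TRHR-Hek293 cells; calcium-sensitive dye fluorescence was recorded for 3 min following addition.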
(In general: Quantitative high-throughput screening tests each substance at several concentrations.)

A short description of assay [2]: Human pregnane X receptor (PXR) small molecule agonists, qHTS cell viability counter screen (AID 1346977). Also: nearly all actives have a fitted effect of over 50% in size. Also: potency is read from the fitted curve at half-maximal effect. The essentials:
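Viability counter screen: CellTiter-Fluor signal in PXR-Luc HepG2 cells, 24hr compound exposure, 37C, 5% CO2.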

A short description of assay [3]: Caspase-3/7 induction in HepG2 cells by small molecules, qHTS assay (AID 1346978). Also: nearly all actives have a fitted effect of over 15% in size. Also: potency is read from the fitted curve at half-maximal effect. The procedure, abridged: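 Wild-type HepG2 cells (2,000/well) were settled 5 h at 37 C, 5% CO2, then exposed to compounds in DMSO for 17 h. Caspase-3/7 activity was read by luminescence 30 min after adding Caspase-Glo 3/7 reagent at room temperature.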
A short description of assay [4]: Caspase-3/7 induction in CHO-K1 cells by small molecules, qHTS cell viability counter screen (AID 1346979). Also: nearly all actives have a fitted effect of over 35% in size. Also: potency is read from the fitted curve at half-maximal effect. The procedure, abridged:
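Viability readout by fluorescence (CellTiter-Fluor) on wild-type CHO-K1 cells exposed for 16hr at 37C and 5% CO2 to compounds delivered in DMSO; reagent incubated 1hr before reading.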

Assay [5] is described as follows: Caspase-3/7 induction in CHO-K1 cells by small molecules, qHTS assay (AID 1346980). Also: nearly all actives have a fitted effect of over 15% in size. The essentials: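 Wild-type cells were seeded at 1,500 per well and settled 5 hr at 37 C, 5% CO2, then exposed to DMSO-dissolved compounds for 17 hr. Caspase-Glo 3/7 reagent was added, and luminescence was read after 30min at room temperature.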
Assay [6] is described as follows: Caspase-3/7 induction in HepG2 cells by small molecules, qHTS cell viability counter screen (AID 1346981). Also: nearly all actives have a fitted effect of over 30% in size. Also: potency is read from the fitted curve at half-maximal effect. As to activity change, negative = cytotoxicity: series mostly up to about 92 µM. The procedure, abridged:
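Steps: seed 2,000 HepG2 cells per well; incubate 5 hr at 37 C; pin-add compounds in DMSO; incubate 16 hr; add CellTiter-Fluor; after 1 hr at 37 C and 5% CO2, read fluorescence.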

Assay [7] deals with Nuclear receptor subfamily 1 group I member 2 (Homo sapiens) (UniProt O75469). The assay can be described thus: Human pregnane X receptor (PXR) small molecule agonists, qHTS assay (AID 1346982). Also: nearly all actives have a fitted effect of over 35% in size. Also: potency is read from the fitted curve at half-maximal effect. The essentials: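 Agonist mode qHTS: PXR-Luc HepG2 cells plated 5 hr before DMSO-dissolved compounds were pinned in, cultured 24 hr at 37 C, 5% CO2; ONE-Glo luminescence readout.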
Chain of Nuclear receptor subfamily 1 group I member 2 (Homo sapiens) (O75469 whole entry, looked up): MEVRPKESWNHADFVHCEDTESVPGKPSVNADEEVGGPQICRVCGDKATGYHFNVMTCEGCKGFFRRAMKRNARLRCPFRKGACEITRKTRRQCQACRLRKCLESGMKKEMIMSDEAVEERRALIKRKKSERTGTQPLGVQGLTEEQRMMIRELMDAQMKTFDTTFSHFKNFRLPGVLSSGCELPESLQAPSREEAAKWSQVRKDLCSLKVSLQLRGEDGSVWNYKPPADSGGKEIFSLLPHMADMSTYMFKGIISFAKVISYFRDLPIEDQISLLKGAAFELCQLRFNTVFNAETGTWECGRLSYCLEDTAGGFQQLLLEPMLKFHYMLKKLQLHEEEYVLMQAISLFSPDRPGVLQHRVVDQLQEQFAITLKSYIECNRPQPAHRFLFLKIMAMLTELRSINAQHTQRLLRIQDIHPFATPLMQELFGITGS
% is scaled to controls: 0 for no effect and ±100 for the full control effect.

Chain of Thyrotropin-releasing hormone receptor (Homo sapiens) (P34981 whole entry, looked up): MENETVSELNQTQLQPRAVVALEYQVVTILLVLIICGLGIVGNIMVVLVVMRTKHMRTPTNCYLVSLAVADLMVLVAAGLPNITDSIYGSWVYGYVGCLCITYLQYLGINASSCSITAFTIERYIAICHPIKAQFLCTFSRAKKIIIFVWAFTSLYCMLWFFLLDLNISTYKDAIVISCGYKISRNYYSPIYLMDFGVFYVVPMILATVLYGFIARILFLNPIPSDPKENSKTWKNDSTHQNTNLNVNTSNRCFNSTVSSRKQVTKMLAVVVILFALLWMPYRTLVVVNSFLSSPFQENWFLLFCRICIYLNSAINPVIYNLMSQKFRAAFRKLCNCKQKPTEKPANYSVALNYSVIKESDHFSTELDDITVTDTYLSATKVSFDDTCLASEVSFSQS

`CCc1cccc2c(CCO)c[nH]c12`: the result in assay [1] and in assay [5] was inactive. Also, the Potency entry in assay [2], in assay [3], in assay [4] and in assay [6] was “inactive” throughout.
`CC(C)NCCCC1(C(N)=O)c2ccccc2-c2ccccc21`: the result in assay [1] and in assay [5] was inactive. The Potency result in assay [2], in assay [3], in assay [4] and in assay [6] was “inactive” throughout. In addition, in assay [7], the Potency is 23.7 µM (active).
For the compound `CC(=O)CC(C)(C)C1CCCCC1`, the compound was classed as inactive in assay [1] and in assay [5]. In addition, the Potency entry in assay [2], in assay [3], in assay [4] and in assay [6] was “inactive” each time.
Take `C[C@H](NC(CCc1ccccc1)C(=O)O)C(=O)N1CCC[C@H]1C(=O)O` (stereo not given in full): the compound was classed as inactive in assay [1] and in assay [5]. Further, the Potency result in assay [2], in assay [3], in assay [4] and in assay [6] was “inactive” each time.
As for `COC(=O)c1cc(C(=O)OC)cc(S(=O)(=O)O)c1`, the result in assay [1] and in assay [5] was inactive. The Potency result in assay [2], in assay [3], in assay [4] and in assay [6] was “inactive” in each case.
For `Cc1ccc(C#N)cc1`, the compound was called inactive in assay [1] and in assay [5]. For the same compound, the Potency entry in assay [2], in assay [3], in assay [4] and in assay [6] was “inactive” each time.
For the compound `CN(C)CCCN1c2ccccc2CCc2ccc(Cl)cc21`, the result in assay [1] and in assay [5] was inactive. In addition, the Potency in assay [2] is 30.6 µM (active) and 29.8 µM (active); in assay [3], 61.1 µM (active); in assay [4] it was 68.6 µM (active) and 29.8 µM (active); in assay [6], 61.1 µM (active) and 29.8 µM (active).
On to `O=C1CCCCCCCCCCCN1`, for which the compound was called inactive in assay [1] and in assay [5]. Also, the Potency result in assay [2], in assay [3], in assay [4] and in assay [6] was “inactive” in each case. For the same compound, the Potency in assay [7] is 48.5 µM (active) and 27.3 µM (active).
With `CCCCCCCCCCCC`, the result in assay [1] and in assay [5] was inactive. Further, the Potency entry in assay [2], in assay [3], in assay [4], in assay [6] and in assay [7] was “inactive” throughout.
On to `Nc1c2c(nc3ccccc13)CCCC2O` (stereo not given), for which the compound was classed as inactive in assay [1] and in assay [5]. Also, the Potency entry in assay [2], in assay [3], in assay [4] and in assay [6] was “inactive” each time.
In the case of `O=C1CC2CC1C1CCCC21` (stereo not given), the outcome in assay [1] and in assay [5] was inactive. In addition, the Potency entry in assay [2], in assay [3], in assay [4] and in assay [6] was “inactive” each time.
Regarding `C=COCC1CCC(CO)CC1` (stereo not given), the compound was called inactive in assay [1] and in assay [5]. Also, the Potency result in assay [2], in assay [3], in assay [4] and in assay [6] was “inactive” each time.
For the compound `CC(C)(O)C#CC(C)(C)O`, the outcome in assay [1] and in assay [5] was inactive. In addition, the Potency result in assay [2], in assay [3], in assay [4] and in assay [6] was “inactive” throughout.
`C=C[Si](OC(=C)C)(OC(=C)C)OC(=C)C`: the compound was classed as inactive in assay [1] and in assay [5]. The Potency result in assay [2], in assay [3], in assay [4], in assay [6] and in assay [7] was “inactive” throughout.
Regarding `CCC(C)S` (stereo not given), the activation was 0.209% [at 2.04 µM] in assay [1] and -2.18% [at 3.27 µM] in assay [7]. Besides, the values for the activity change, negative = cytotoxicity in assay [2], in assay [4] and in assay [6] were 2.43% [at 3.27 µM], 5.39% [at 3.27 µM] and -0.646% [at 3.27 µM], respectively. Besides, the caspase activation in assay [3] is -0.355% [at 3.27 µM]. Further, the caspase-3/7 activation in assay [5] is 1.28% [at 3.27 µM].
For `O=C1CCCN1C1CCCCC1`, the result in assay [1] and in assay [5] was inactive. Further, the Potency result in assay [2], in assay [3], in assay [4] and in assay [6] was “inactive” each time.
Take `Nc1cc(=O)[nH]c(N)n1`: the outcome in assay [1] and in assay [5] was inactive. For the same compound, the Potency result in assay [2], in assay [3], in assay [4] and in assay [6] was “inactive” throughout.
On to `CCCN(CCC)CCc1cccc2c1CC(=O)N2`, for which the outcome in assay [1] and in assay [5] was inactive. The Potency entry in assay [2], in assay [3], in assay [4], in assay [6] and in assay [7] was “inactive” in each case.
Consider `CCN(Cc1ccncc1)C(=O)C(CO)c1ccccc1` (stereo not given), for which the compound was called inactive in assay [1] and in assay [5]. Also, the Potency entry in assay [2], in assay [3], in assay [4] and in assay [6] was “inactive” in each case.
With `CC(NC(CCc1ccccc1)C(=O)O)C(=O)N1C(=O)N(C)CC1C(=O)O` (stereo not given), the result in assay [1] and in assay [5] was inactive. In addition, the Potency result in assay [2], in assay [3], in assay [4], in assay [6] and in assay [7] was “inactive” each time.
Consider `NCCc1cnc[nH]1`, for which the compound was called inactive in assay [1] and in assay [5]. Also, the Potency entry in assay [2], in assay [3], in assay [4] and in assay [6] was “inactive” in each case.
With `COc1ccc(CCN(C)CCCC(C#N)(c2cc(OC)c(OC)c(OC)c2)C(C)C)cc1OC` (stereo not given), the compound was classed as inactive in assay [1] and in assay [5]. Also, the Potency in assay [2] was 26.6 µM (active). Besides, the Potency entry in assay [3] and in assay [4] was “inactive” throughout.
As to `CC(=O)c1ccccc1O`, the compound was classed as inactive in assay [1] and in assay [5]. The Potency entry in assay [2], in assay [3], in assay [4], in assay [6] and in assay [7] was “inactive” each time.
On to `CC(C)(O)C(=O)c1ccccc1`, for which the result in assay [1] and in assay [5] was inactive. Further, the Potency entry in assay [2], in assay [3], in assay [4], in assay [6] and in assay [7] was “inactive” in each case.
Turning to `O=C(O)CNC(=O)c1ccc([N+](=O)[O-])cc1`, the compound was called inactive in assay [1] and in assay [5]. The Potency entry in assay [2], in assay [3], in assay [4] and in assay [6] was “inactive” throughout.
With `CC/C=C\CC/C=C/CO`, the outcome in assay [1] and in assay [5] was inactive. Also, the Potency result in assay [2], in assay [3], in assay [4], in assay [6] and in assay [7] was “inactive” in each case.
For the compound `O=C(O)CCCl`, the compound was classed as inactive in assay [1] and in assay [5]. For the same compound, the Potency entry in assay [2], in assay [3], in assay [4] and in assay [6] was “inactive” throughout. Besides, the Potency in assay [7] was 61.9 µM (active).
On to `Cc1ccc(=O)n(-c2ccccc2)c1`, for which the outcome in assay [1] and in assay [5] was inactive. Also, the Potency entry in assay [2], in assay [3], in assay [4] and in assay [6] was “inactive” in each case.
Take `CCOC(C)(C)C`: the result in assay [1] and in assay [5] was inactive. Besides, the Potency result in assay [2], in assay [3], in assay [4], in assay [6] and in assay [7] was “inactive” in each case.
Take `COC(=O)NN`: the call in assay [1] and in assay [5] was inactive. The Potency result in assay [2], in assay [3], in assay [4], in assay [6] and in assay [7] was “inactive” each time.
For the compound `O=C(c1ccccc1)C1CCCCC1`, the result in assay [1] and in assay [5] was inactive. Besides, the Potency entry in assay [2], in assay [3], in assay [4], in assay [6] and in assay [7] was “inactive” throughout.
Regarding `CN1CCCC1`, the outcome in assay [1] and in assay [5] was inactive. The Potency entry in assay [2], in assay [3], in assay [4] and in assay [6] was “inactive” throughout.
